Our source for the inhibition values is PubChem BioAssay AID743269 (The Scripps Research Institute Molecular Screening Center, 2014).

Structures are written as SMILES. The whole screen tested about 370,000 compounds, of which about 2,400 (0.65%) were called active. The list comes from a sample in which actives are over-represented; it also holds similar structures and randomly drawn compounds. Unmarked numbers belong to inactive results.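 How the source made its calls: active means inhibition above the screen-wide mean plus 3 SD (cut at about 13% in these data); inactive means the rest.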

For this assay, the system named is HIV-1 integrase (with human LEDGF/p75). Description: blockers of LEDGF/p75-dependent integrase strand transfer – biochemical, TR-FRET, high throughput, primary screen (AID 743269).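 Further: signal is the Cy5 over europium emission ratio at 671 and 618 nm; 0% = plate median of compound wells.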 Conditions: TR-FRET IN-LEDGF/p75 DNA integration, Eu/Cy5; at 3.7 µM; hits give high values.
`O=C(CN(C(=O)c1csnn1)c1cccc(Cl)c1)NC1CCCC1`: the inhibition is 27.8% (active). Consider `O=C(Nc1cc(F)cc(F)c1)OC1CCC12CCC(c1ccccc1)CC2` (centres undefined), for which the inhibition is -2.65%. Turning to `COC(=O)C[C@@H]1CC[C@@H]2[C@H](COc3ccc(NC(=O)c4cccc(F)c4)cc3C(=O)N2C)O1`, the inhibition was 7.98%. Turning to `CC(=O)OCC1(O)CC23CCC4c5ccoc5CCC4(C)C2CCC1C3` (centres undefined), the inhibition was 36.9% (active). In the case of `CCC(=O)c1c(CC)c2n3c1=CC[C@H]3CC(Br)C=2` (some centres undefined) it was -2.29%; in that of `C=CCN1C(=O)[C@@H](CC(=O)N2CCN(C(=O)OCC)CC2)[C@]2(C(=O)OCC)CCCCC/C=C/12`, -0.68%.

For the molecule `CC(C)Cn1c(N)c(C(=O)NCc2cccs2)c2nc3ccccc3nc21`, the inhibition is 23.8% (active).

For the molecule `COc1cc(/C=C/C(=O)n2cnc3ccccc32)cc(OC)c1OC`, the inhibition is -2.83%. `CCCCCN1CCCCC(NC(=O)C(C)CCC)C1=O` (centres undefined): the inhibition is -0.51%. `C#CCN([C@H](C(=O)OC)C(C)CC)S(=O)(=O)c1ccccc1Br` (some centres undefined): the inhibition is 2.37%. `CC(CCN1CCC(C(O)(c2ccccc2)c2ccccc2)CC1)Oc1ccc(Cl)cc1` (centres undefined): the inhibition was -0.76%. Consider `COCCCNC(=O)C[C@H]1C[C@@]2(C(=O)OC)C(=C[C@H](C(C)(C)C)O[C@@H]2C)N(Cc2ccc(Cl)cc2Cl)C1=O`, for which the inhibition was 2.76%. `O=C(OC12CCCN(C1)/C(=C/c1cccnc1)C2)C1CCCC1` (centres undefined): the inhibition was -0.68%.

Turning to `Cc1ccc(-n2c(COc3ccccc3)nnc2SCC(=O)Nc2ccc3c(c2)OCCO3)cc1`, the inhibition was -2.45%. For the molecule `COc1ccc(CCC(C)N2CCc3ccccc3C2)cc1` (centres undefined), the inhibition was 0%. For `O=C(CSc1nnc(-c2ccccn2)n1-c1ccccc1)Nc1ccc2cn[nH]c2c1`, the inhibition was 3.75%. In the case of `CC1CCN(C(=O)COC(=O)CCC(=O)c2cccs2)CC1` it was 0.03%; in that of `CCOC(=O)c1c(C)[nH]c2c1-c1ccccc1C(=O)C2=O`, 35% (active). In the case of `COc1ccc(/C=C2\CC3(OC(C)=O)CCCN2C3)cc1` (centres undefined) it was -2.77%; in that of `O=C(Nc1ccccc1F)c1ccccc1-c1ccccc1`, -1.52%; in that of `CCN(CC)CCOc1ccc2c(c1)C(=NNC(=O)c1ccccn1)c1cc(OCCN(CC)CC)ccc1-2`, 19.1% (active). For `Cc1ccc(Cn2cc(CN3[C@@H](C)COc4cc(Br)ccc4S3(=O)=O)nn2)cc1`, the inhibition was 4.11%. Turning to `COC(=O)[C@]12C[C@H](CC(=O)NCc3cccs3)C(=O)N(CCc3ccc(OC)c(OC)c3)C1=C[C@H](C(C)C)O[C@@H]2C1CC1`, the inhibition was 4.37%. As to `O=S(=O)(c1ccccc1)N1CCC(c2nc3ccccc3o2)CC1`, the inhibition is -3.8%.
